An excerpt weighted towards active compounds, which were near 10% of everything screened.
G9a block = G9a (human) methyltransferase inhibition | G9a H3K9 monomethylation, AlphaScreen, 2 h | Potency, µM (highest dose often 102 µM), for the others: at the top dose activity, negative = inhibition, actives largely listed as inhibitors | actives 8.8% (n = 350,000); note: % is set by controls: 0 for no effect and ±100 for the full control effect; nearly all actives have a fitted effect of over 75% in size
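Methyltransferase reactions run at room temperature for 2 h (20 nM enzyme, 500 nM biotin-H3K9 peptide, 20 uM SAM) after a 15 min compound preincubation; product detected by AlphaScreen beads and anti-H3K9me1 antibody.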
GLS inhibitor = inhibitors of human glutaminase (GLS); O94925; GLS enzymatic activity, qHTS titration; Potency, µM (highest dose often 45.5 µM), for inactives: top-dose activity change, negative = inhibition, most hits filed as inhibitors; actives 0.21% (n = 410,000); note: % is set by controls: 0 for no effect and ±100 for the full control effect
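hKGA in 45 mM KH2PO4 pH 8.2, 0.02% Tween-20 with pin-transferred compounds; 1 mM L-glutamine (stock) plus glutamate oxidase/HRP/Amplex Red coupling added. Fluorescence read initially and after 30 min at RT.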
BAZ2B inh = inhibitors of human BAZ2B bromodomain; AlphaScreen BAZ2B-H3K14Ac peptide displacement; Potency, µM (highest dose often 114 µM), for inactives: at the highest dose activity change, negative = inhibition, actives largely listed as inhibitors; actives 4.4% (n = 360,000); AID 504333; note: % is set by controls: 0 for no effect and ±100 for the full control effect; nearly all actives have a fitted effect of over 60% in size
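Inhibition is scored as reduced AlphaScreen emission. The BAZ2B/b-H3(5-23)K14Ac complex (50 nM each) in PBS pH 7.4, 0.01% Tween-20 meets compound (up to 110 uM) for 30 min at RT before bead addition.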
L3MBTL1 block = inhibitors of human L3MBTL1 | actives 0.66% (n = 230,000) | Potency, µM (top dose mostly 57.1 µM), for the others: at the top dose activity, negative = inhibition, most hits filed as inhibitors | AlphaScreen L3MBTL1–H3K9me1 peptide binding | AID 485360 | Q9Y468; note: % is set by controls: 0 for no effect and ±100 for the full control effect; nearly all actives have a fitted effect of over 60% in size
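AlphaScreen proximity signal between nickel-chelate acceptor and streptavidin donor beads (final 10 ug/mL) reports binding of 50 nM L3MBTL1 to 75 nM biotin-H3 K9me1 peptide; complex incubated with compounds 30 min at room temperature; cefsulodin titration as control.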
HP1b binding inh = inhibitors of HP1-beta chromodomain binding to methylated histone tails. actives 0.56% (n = 390,000). AID 540317. AlphaScreen HP1-beta / biotin-H3K9me3 peptide binding. Potency, µM (doses to about 114 µM), for the others: at the highest dose activity change, negative = inhibition, most hits filed as inhibitors. P83916; note: nearly all actives have a fitted effect of over 70% in size
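AlphaScreen: HP1-beta (50 nM) preformed 30 min with biotin-H3(1-18)K9me3 peptide (50 nM) in PBS pH 7.4, 0.01% Tween-20. Compound added for 30 min at RT, then streptavidin donor/nickel chelate acceptor beads (10 ug/mL) for 30 min.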
JMJD2A Tudor = blocks the human JMJD2A Tudor domain; O75164; AlphaScreen JMJD2A-Tudor / H3K4me3 peptide binding; Potency, µM (series often up to 114 µM), for inactives: at the top dose activity change, negative = inhibition, actives largely listed as inhibitors; actives 4.4% (n = 390,000); AID 504339; note: % is set by controls: 0 for no effect and ±100 for the full control effect; nearly all actives have a fitted effect of over 50% in size
Starred values were filed as active, the others as inactive; ? = inconclusive; nt = no result given; [ ] = dose if it differs, or a comment. Calls come from the whole dose curve; as a rule, active = well fitted curve in the direction sought with a large enough effect; inconclusive = small, poorly fitted or top-dose-only effect, or another doubt; inactive = no such curve, though single readings can be large; an effect the other way counts as inactive or inconclusive. Potency is the fitted concentration of half-maximal effect.

SMILES	G9a block	GLS inhibitor	BAZ2B inh	L3MBTL1 block	HP1b binding inh	JMJD2A Tudor
COc1cc(C(=O)NCc2ccc3c(c2)CCN3C(=O)c2ccncc2)cc(OC)c1OC	1.0%[59 µM]	4.5%	-2.5%	nt	5.5%	-8.0%
COc1cccc(-c2nn(C)c3sc(C(=O)NCc4ccc(C)o4)cc23)c1	?	11.2%	?	nt	-34.5%	50.1µM*
CC1=NN(C(N)=S)C(=O)C1N=Nc1cccc(Cl)c1C (stereo not given)	nt	19.4%	44.7µM*	-6.8%	?	50.1µM*
COc1cc(CNc2ccccc2SC)ccc1O	?	14.5%	?	-1.1%	0.2%	35.5µM*
COc1ccc(CN2CCN(Cc3c[nH]c4ccccc34)CC2)cc1	?	10.5%	20µM*	nt	35.5µM*	0.794µM*
CCn1c(=O)c([N+](=O)[O-])c(N2CCN(Cc3ccc4c(c3)OCO4)CC2)c2ccccc21	31.6µM*	-9.7%	?	-3.7%	?	?
Cc1c(C)n2c(SCC(=O)N3CCCCCC3)nnc2[nH]c1=O	?	-12.6%	5.9%	7.1%	51.3%	-2.7%
Nc1ccc2c(c1)N1CCN=C1S2	7.08µM*	2.9%	-5.7%	-0.1%	-15.6%	-17.3%
CCCC(=O)N(C)c1nnc(-c2ccc(OC)cc2)s1	44.7µM*	1.9%	-3.2%	10.0%	22.7%	-4.2%
COc1cc(/C=N/Nc2ccc(S(N)(=O)=O)cc2[N+](=O)[O-])cc(OC)c1O	nt	32.6%	?	-22.8%	30.4%	-18.7%
O=C(CCN1CCOCC1)c1ccc(N2CCCCC2)cc1	1.1%[0.501 µM]	16.2%	7.2%	1.8%	30.1%	-32.4%
Cc1cc(C)nc(SCC(=O)Oc2ccc3oc(=O)cc(C)c3c2)n1	50.1µM*	9.9%	-10.5%	-0.5%	-15.5%	-14.4%[11.4 µM]
CCCSc1nc2c([nH]1)c(=O)n(C)c(=S)n2C	nt	19.2%	nt	nt	27.4%	-18.8%
COc1ccccc1CNC(=O)c1ccc(CSc2nc3ccncc3n2Cc2cccc(F)c2)cc1	?	-6.8%	-12.2%	nt	50.7%	-14.9%
COc1cccc2c1C(=O)c1c(O)c3c(c(O)c1C2=O)C[C@@](O)(C(=O)CO)C[C@@H]3OC1C[C@@H](N)[C@H](O)[C@H](C)O1 (stereo not given in full)	14.1µM*	nt	nt	nt	nt	nt
Nn1c(SCc2cn3ccccc3n2)nnc1-c1ccncc1	-1.5%	1.0%	-20.2%	1.1%	25.2%	-9.3%
CCC(C)Sc1cc(-c2nc3cc(C)ccn3c2NC2CCCCC2)ccc1OC (stereo not given)	nt	-23.2%	nt	-14.1%	-10.2%	50.1µM*
COc1ccccc1C(=O)NC(=S)Nc1ccc(N2CCCC2)cc1	44.7µM*	22.6%	1.2%	-1.2%	?	?
COc1ccccc1Nc1nc(-c2sc(NC(=O)c3cccc(Cl)c3)nc2C)cs1	31.6µM*	nt	?	-4.9%	nt	nt
O=C(c1ccco1)N(Cc1cccc(F)c1)C1CCS(=O)(=O)C1 (stereo not given)	-9.3%	3.0%	56.2µM*	nt	23.3%	-13.2%
CCOc1ccc(N=C2C(=O)Nc3ccc(C)c(Br)c32)cc1	?	-10.4%	35.5µM*	nt	?	?
COc1cccc(C(=O)NC(=S)Nc2ccc(N3CCCC3)cc2)c1	8.91µM*	36.8%	12.6µM*	?	?	39.8µM*
O=C(Cn1ccc2ccccc2c1=O)NCC(=O)N1CCCCC1	4.9%	6.9%	12.3%	nt	-13.8%	-17.9%
COc1cccc(C(=O)NC(=S)Nc2ccc3oc(=O)ccc3c2)c1	39.8µM*	-5.9%	3.4%	3.4%	17.3%	-26.1%
c1ccc(CNC2=NCCCC2)cc1	14.1µM*	7.7%	?	-0.2%	?	?
SMILES	G9a block	GLS inhibitor	BAZ2B inh	L3MBTL1 block	HP1b binding inh	JMJD2A Tudor
COc1ccc(N2CCN(C(=O)c3ccc(COc4ccc([N+](=O)[O-])cc4)o3)CC2)cc1	22.4µM*	23.5%	?	nt	?	?
CN(C(=O)c1cnccn1)c1nnc(-c2cnccn2)s1	-7.6%[2.33 µM]	-1.2%	-3.1%	2.0%	14.0%	-20.7%
CCOc1ccc(-n2c(C)nc3cc(C(=O)NC4CCCC4)ccc32)cc1	?	-2.0%	-2.7%	nt	34.1%	-13.5%
Cc1cc(O)c(C=O)c2c1C(=O)Oc1c(CO)c(O)c3c(c1O2)C(O)OC3=O (stereo not given)	?	-21.8%	20µM*	2.82µM*	?	3.16µM*
O=C(NCCCc1nc2ccccc2n1Cc1cccc(Cl)c1)c1ccco1	-39.3%[59 µM]	-3.6%	-13.6%	nt	23.5%	-19.4%
CCCCn1c(N)c(N(CC(C)C)C(=O)C2CC(=O)N(Cc3ccccc3)C2)c(=O)[nH]c1=O (stereo not given)	14.1µM*	3.2%	5.8%	-10.2%	31.4%	-0.7%
CCNC(=O)CC1S/C(=N/N=C(\C)c2ccccc2)NC1=O (stereo not given)	47.4%	3.6%	-24.5%	6.5%	20.0%	?
CCOC(=O)c1c(C)n(C)c2cc(Br)c(O)c(O)c12	0.355µM*	-26.1%	-3.2%	-0.4%	?	10µM*
CCCOc1ccc(C2C(=O)N(C3CCCCCC3)CC(=O)N2C(C)C)cc1OC (stereo not given)	7.0%[59 µM]	-18.4%	-5.8%	nt	41.2%	-21.1%
COCCNC(=O)C(c1ccc(C)o1)N(CC1CCCO1)C(=O)Cn1nnc2ccccc21 (stereo not given)	50.1µM*	4.1%	-9.4%	0.8%	66.9%	-21.9%
Cc1ccc(-c2c(C(=O)O)c(C(=O)O)c3n2CCC3)cc1	?	25.3%	-26.5%	9.1%	26.8%	?
O=C1NC(=S)NC1=Cc1ccc(O)cc1	nt	-6.1%	nt	nt	33.9%	-19.3%
CCc1nnc(SCc2nc(-c3ccccc3Cl)oc2C)c2cc3sc(C)cc3n12	-19.2%[59 µM]	-4.1%	-31.1%	nt	23.7%	-10.3%
O=C(Nc1ccc2nc(-c3ccco3)[nH]c2c1)c1ccco1	70.8µM*	-2.3%	?	nt	37.0%	-25.7%
COc1ccc(Br)c2oc(S)cc(=O)c12	7.08µM*	22.6%	-9.4%	7.3%	34.4%	35.5µM*
CCOc1ccc(S(=O)(=O)c2cn(Cc3ccccc3C)c3ccc(OC)cc3c2=O)cc1	5.2%[59 µM]	-2.9%	-3.2%	nt	42.4%	-6.6%
O=C(O)c1cccc(NC(=S)NCc2ccccc2)c1	-27.4%	-2.1%	-16.8%	6.3%	13.1%	-19.6%
COc1ccc(NC(=O)Cc2csc(NC(=O)Nc3ccccc3OC)n2)c(OC)c1	50.1µM*	4.6%	?	-6.6%	-16.2%	?
Fc1ccc(Nc2nc(SCc3cccc(F)c3)nc3ccccc23)cc1	33.1%[59 µM]	1.4%	28.7%	nt	69.4%	24.0%

Screening data: PubChem, National Center for Advancing Translational Sciences (NCATS)
